# Measurements published in PubChem BioAssay (EPA / NIEHS).
# Several values for one entry are separate records, joined by “and”; a condition that tells them apart may be missing. Identical values can stand only once. Where a structure was tested more than once in an assay, its records may differ in their call. Activity calls are given as the source filed them. Rule for the calls: active = hit-call score of the fitted dose curve at least 0.9, where 1 is the maximum; inactive = score below 0.9.
# Tested on: not listed separately
# Assay: ATG_SREBP_CIS: Attagene CIS-FACTORIAL HepG2 Assay for human Sterol Regulatory Element Binding (SREBP) (AID 2282962)
# Conditions: HepG2 Attagene cis-factorial SREBP reporter, mRNA; actives raise or lower the signal
# Outline: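 Values derive from bidirectional curve fitting with DMSO as baseline. The underlying measurement is reporter mRNA from cis-element-regulated units in transiently transfected HepG2, quantified by RT-PCR and capillary electrophoresis after 24 h exposure.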
SMILES,outcome,AC50
Oc1ccc(C(c2ccc(O)cc2)(C(F)(F)F)C(F)(F)F)cc1,inactive,
Cc1cc(-c2ccc(N)c(C)c2)ccc1N,inactive,
CCCCCCCCCc1ccc(O)cc1,inactive,
CC(C)(c1ccccc1)c1ccc(O)cc1,inactive,
ClC1=C(Cl)[C@]2(Cl)[C@@H]3[C@@H](Cl)[C@H]4O[C@H]4[C@@H]3C1(Cl)C2(Cl)Cl,,51.4 µM (active)
CCC(=O)O[C@H]1CC[C@H]2[C@@H]3CCC4=CC(=O)CC[C@]4(C)[C@H]3CC[C@]12C,,137 µM (active) [middle of 4 runs]
NS(=O)(=O)C(F)(F)C(F)(F)C(F)(F)C(F)(F)C(F)(F)C(F)(F)C(F)(F)C(F)(F)F,inactive,38.9 µM (active) and 50 µM (active)
Cc1cccc(C)c1N,inactive,
O=C(O)C(F)(F)C(F)(F)C(F)(F)C(F)(F)C(F)(F)F,inactive,
CCOC(=O)C(O)(c1ccc(Cl)cc1)c1ccc(Cl)cc1,inactive,
Cc1ccccc1[N+](=O)[O-],inactive,
CC(C)(O)C(=O)Nc1ccc([N+](=O)[O-])c(C(F)(F)F)c1,inactive,
Sc1ccccc1,inactive,
O=C(N[C@H]1CN2CCC1CC2)c1cc2ccoc2cn1,inactive,
OCC(O)CO,inactive,
CCCN(CCC)N=O,inactive,
CCC(C)(CC)c1cc(NC(=O)c2c(OC)cccc2OC)on1,,10.8 µM (active)

SMILES,outcome,AC50
Clc1ccc(C(c2ccccc2Cl)C(Cl)(Cl)Cl)cc1 (configuration not stated),inactive,93.9 µM (active)
N#Cc1ccc(N(CC(N)=O)CC(F)(F)F)cc1C(F)(F)F,inactive,
O=S(=O)(O)C(F)(F)C(F)(F)C(F)(F)C(F)(F)C(F)(F)C(F)(F)F,inactive,
CCNc1nc(NC(C)C)nc(SC)n1,inactive,
O=C(O)C(F)(F)C(F)(F)C(F)(F)C(F)(F)C(F)(F)C(F)(F)C(F)(F)C(F)(F)F,inactive,
CCSC(=O)N(CC)C1CCCCC1,inactive,
Cc1cc2c3c(c1)C(c1ccccc1)=N[C@@H](NC(=O)c1ccncc1)C(=O)N3CC2,,19.9 µM (active)
O=C(O)C(F)(F)C(F)(F)C(F)(F)C(F)(F)C(F)(F)C(F)(F)C(F)(F)C(F)(F)C(F)(F)F,inactive,
CCC(C)(c1ccc(O)cc1)c1ccc(O)cc1,,33.4 µM (active) and 41.5 µM (active) and 13.9 µM (active)
ClC(Cl)=C(c1ccc(Cl)cc1)c1ccc(Cl)cc1,inactive,130 µM (active) and 169 µM (active)
Cc1ccccc1O,inactive,
C[C@]12CCC(=O)C=C1CC[C@@H]1[C@@H]2CC[C@]2(C)C(=O)CC[C@@H]12,inactive,68.4 µM (active)
CN(C)CCO,inactive,
CC#Cc1cc(C)nc(Nc2ccccc2)n1,inactive,
CCC(C)c1cc([N+](=O)[O-])cc([N+](=O)[O-])c1O (configuration not stated),,27.6 µM (active)
ClC1=C(Cl)[C@]2(Cl)[C@@H]3[C@H]4C[C@H]([C@@H]5O[C@H]45)[C@@H]3[C@@]1(Cl)C2(Cl)Cl,inactive,

# Biological target: Signal transducer and activator of transcription 3 (Homo sapiens) (UniProt P40763)
# Assay: ATG_STAT3_CIS: Attagene CIS-FACTORIAL HepG2 Assay for human Signal Transducer and Activator of Transcription 3 (STAT3) (AID 2282963)
# Conditions: HepG2, Attagene cis-factorial STAT3 reporter transcription; actives raise or lower the signal
# Outline: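 Cis-factorial format: endogenous transcription factors in HepG2 drive transfected reporter units. After 24 h treatment, reporter RNA was reverse-transcribed, amplified, FAM-labelled and HpaI-digested before CE analysis; activity scored in both directions against DMSO.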
# Chain of Signal transducer and activator of transcription 3 (Homo sapiens) (P40763 whole entry, looked up): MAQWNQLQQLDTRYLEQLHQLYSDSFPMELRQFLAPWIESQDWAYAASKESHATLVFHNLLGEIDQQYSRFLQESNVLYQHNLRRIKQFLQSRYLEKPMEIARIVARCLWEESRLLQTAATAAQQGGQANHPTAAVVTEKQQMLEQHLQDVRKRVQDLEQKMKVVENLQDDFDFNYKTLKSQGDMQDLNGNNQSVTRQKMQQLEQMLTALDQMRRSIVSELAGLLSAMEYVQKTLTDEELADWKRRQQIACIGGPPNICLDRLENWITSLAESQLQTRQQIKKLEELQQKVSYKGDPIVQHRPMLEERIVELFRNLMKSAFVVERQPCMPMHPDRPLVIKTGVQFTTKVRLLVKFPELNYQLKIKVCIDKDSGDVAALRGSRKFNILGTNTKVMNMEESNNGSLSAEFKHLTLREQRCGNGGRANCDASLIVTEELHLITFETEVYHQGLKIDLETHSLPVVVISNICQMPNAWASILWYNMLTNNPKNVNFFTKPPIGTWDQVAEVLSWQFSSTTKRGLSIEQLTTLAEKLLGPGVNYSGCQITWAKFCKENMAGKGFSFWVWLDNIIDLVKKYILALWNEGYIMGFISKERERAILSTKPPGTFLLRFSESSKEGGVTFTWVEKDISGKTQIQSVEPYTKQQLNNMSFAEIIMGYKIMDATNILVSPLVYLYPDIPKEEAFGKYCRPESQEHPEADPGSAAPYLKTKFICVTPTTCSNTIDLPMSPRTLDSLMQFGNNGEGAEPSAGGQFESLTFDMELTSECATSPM
SMILES,outcome,AC50
Oc1ccc(C(c2ccc(O)cc2)(C(F)(F)F)C(F)(F)F)cc1,inactive,
Cc1cc(-c2ccc(N)c(C)c2)ccc1N,inactive,
CCCCCCCCCc1ccc(O)cc1,inactive,168 µM (active)
CC(C)(c1ccccc1)c1ccc(O)cc1,inactive,55.9 µM (active) and 54.6 µM (active)
ClC1=C(Cl)[C@]2(Cl)[C@@H]3[C@@H](Cl)[C@H]4O[C@H]4[C@@H]3C1(Cl)C2(Cl)Cl,inactive,
CCC(=O)O[C@H]1CC[C@H]2[C@@H]3CCC4=CC(=O)CC[C@]4(C)[C@H]3CC[C@]12C,inactive,
NS(=O)(=O)C(F)(F)C(F)(F)C(F)(F)C(F)(F)C(F)(F)C(F)(F)C(F)(F)C(F)(F)F,inactive,
Cc1cccc(C)c1N,inactive,
O=C(O)C(F)(F)C(F)(F)C(F)(F)C(F)(F)C(F)(F)F,inactive,
CCOC(=O)C(O)(c1ccc(Cl)cc1)c1ccc(Cl)cc1,inactive,
Cc1ccccc1[N+](=O)[O-],inactive,
CC(C)(O)C(=O)Nc1ccc([N+](=O)[O-])c(C(F)(F)F)c1,inactive,
Sc1ccccc1,inactive,
O=C(N[C@H]1CN2CCC1CC2)c1cc2ccoc2cn1,inactive,
OCC(O)CO,inactive,
CCCN(CCC)N=O,inactive,
CCC(C)(CC)c1cc(NC(=O)c2c(OC)cccc2OC)on1,inactive,

SMILES,outcome,AC50
Clc1ccc(C(c2ccccc2Cl)C(Cl)(Cl)Cl)cc1 (configuration not stated),inactive,
N#Cc1ccc(N(CC(N)=O)CC(F)(F)F)cc1C(F)(F)F,inactive,
O=S(=O)(O)C(F)(F)C(F)(F)C(F)(F)C(F)(F)C(F)(F)C(F)(F)F,inactive,
CCNc1nc(NC(C)C)nc(SC)n1,inactive,
O=C(O)C(F)(F)C(F)(F)C(F)(F)C(F)(F)C(F)(F)C(F)(F)C(F)(F)C(F)(F)F,inactive,
CCSC(=O)N(CC)C1CCCCC1,inactive,
Cc1cc2c3c(c1)C(c1ccccc1)=N[C@@H](NC(=O)c1ccncc1)C(=O)N3CC2,inactive,
O=C(O)C(F)(F)C(F)(F)C(F)(F)C(F)(F)C(F)(F)C(F)(F)C(F)(F)C(F)(F)C(F)(F)F,inactive,
CCC(C)(c1ccc(O)cc1)c1ccc(O)cc1,inactive,
ClC(Cl)=C(c1ccc(Cl)cc1)c1ccc(Cl)cc1,inactive,
Cc1ccccc1O,inactive,
C[C@]12CCC(=O)C=C1CC[C@@H]1[C@@H]2CC[C@]2(C)C(=O)CC[C@@H]12,inactive,
CN(C)CCO,inactive,
CC#Cc1cc(C)nc(Nc2ccccc2)n1,inactive,
CCC(C)c1cc([N+](=O)[O-])cc([N+](=O)[O-])c1O (configuration not stated),inactive,
ClC1=C(Cl)[C@]2(Cl)[C@@H]3[C@H]4C[C@H]([C@@H]5O[C@H]45)[C@@H]3[C@@]1(Cl)C2(Cl)Cl,inactive,
